Bioassay records (PubChem)
Pf growth 48h: inhibits P. falciparum growth in the first generation, 48 h; P. falciparum luciferase growth in erythrocytes, 48 h; Potency, µM (doses to about 28.7 µM), for the others: top-dose activity change, negative = inhibition, actives largely listed as inhibitors; hit rate 5.9% among 310,000; further: on the % scale 0 is the no-effect control and ±100 the full control effect
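Luciferase-expressing parasites in RBCs, 2% Hct / 0.1% parasitemia final; RPMI 1640 + 0.5% Albumax; 37 C, 5% CO2, one generation; luminescence read-out, lower signal = inhibition.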
Pf growth 96h: P. falciparum growth inhibition at 96 hours | hit rate 6.9% among 320,000 | Potency, µM (series often up to 28.7 µM), inactives show at the top dose activity change, negative = inhibition, most hits filed as inhibitors | P. falciparum luciferase reporter growth, 96 h; further: on the % scale 0 is the no-effect control and ±100 the full control effect
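Plates of compound plus infected erythrocytes (2% hematocrit, 0.05% parasitemia final) incubate 96 hours, 37 C, 5% CO2. Detection reagent added; reduced luminescence from the parasites' luciferase reporter flags inhibition.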
SARS PLpro yeast: SARS-CoV PLP inhibition in yeast. S. cerevisiae expressing SARS-CoV PLpro, growth rescue. AID 485353. hit rate 0.19% among 330,000. Potency, µM (doses to about 32.9 µM), for the others: at the highest dose activity, positive = growth rescue, hits mostly activators; calls by dose curve; further: 0% is about no effect; nearly all actives have a fitted effect of over 55% in size
Sm TGR inh: S. mansoni TGR enzyme inhibition | hit rate 3% among 360,000 | Potency, µM (series often up to 114 µM), for the others: at the top dose activity change, negative = inhibition, actives largely listed as inhibitors | AID 485364 | Q962Y6 | purified TGR, DTNB reduction, TNB absorbance 405 nm; further: on the % scale 0 is the no-effect control and ±100 the full control effect; nearly all actives have a fitted effect of over 60% in size
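Kinetic colorimetric format: TGR-catalysed, NADPH-driven DTNB reduction monitored via TNB absorbance. Enzyme dispensed at 20 nM; compound exposure 15 min at room temperature before reaction start.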
The depositor's hits bear a star; u = inconclusive; x = no result given; [ ] = another dose, or the depositor's remark. A selection: hits, their analogues and other compounds. The true share with any hit is near 12%. Unless noted, the call rests on the fitted dose curve; in most records, active means well fitted curve in the direction sought with a large enough effect; inconclusive means small, poorly fitted or top-dose-only effect, or another doubt; inactive means no such curve, though single readings can be large; an effect the other way counts as inactive or inconclusive. Potency means the concentration at half of the fitted maximal effect.

SMILES | Pf growth 48h | Pf growth 96h | SARS PLpro yeast | Sm TGR inh
O=C(c1ccccc1)N1CC(COc2ccccc2)OC(c2cccnc2)O1 (stereo not drawn) | 7% | x | -16% | -10%
Cc1cc(C)c(S(=O)(=O)NCC(c2ccco2)S(=O)(=O)c2cccs2)c(C)c1 (stereo not drawn) | x | x | x | 0.28µM*
Cc1cc(OCC(=O)NCC2(N3CCOCC3)CCCCC2)ccc1Cl | x | x | x | 6%
COc1ccc(-c2nn(-c3ccccc3)cc2C(N)=O)cc1OC | 42% | 15µM* | 1% | -19%
O=C(CCc1nnc(Cc2ccc3c(c2)OCO3)o1)NC(c1ccccn1)C(F)(F)F (stereo not drawn) | u | u | -1% | 32µM*
CCCc1nc2ccccc2c(=O)n1/N=C/c1ccc(O)cc1O | 0% | u | 14% | 3%
COc1ccccc1-n1cnc2cc(NS(=O)(=O)c3ccc(Br)cc3)ccc21 | x | 5.2µM* | -11% | -1%
COc1ccc(-c2csc(NC(=O)c3ccccc3F)n2)cc1 | -9% | u | 4% | 15%
O=C(c1ccco1)[C@@H]1[C@@H]2C(=O)N(c3ccc(F)cc3)C(=O)[C@@H]2[C@H]2C=Cc3ccccc3N21 | u | 3.7µM* | -19% | -33%
CN1CCC(N(C)S(=O)(=O)c2ccc(NC(=O)COc3cccc(C(F)(F)F)c3)cc2)CC1 | u | 13µM* | 1% | -7%
CCCNC(=O)c1ccc(N2CCC3(CC2)CC(c2ccccc2)=NO3)c(NC(=O)Cc2ccc(F)cc2)c1 | u | 4.7µM* | -1% | 3%
CC1CC(C)(C)NC(=S)N1CC(=O)NCc1ccc(F)cc1 (stereo not drawn) | -3% | -15% | 3% | 2%
CCc1ccc(CNC(=O)Cn2nc(-c3ccc(Cl)cc3)ccc2=O)cc1 | x | x | x | -2%
CNC(=S)N1N=C(c2ccc(Br)cc2)CC1c1ccc(OC)cc1 (stereo not drawn) | -27% | 10µM* | 0% | -7%
O=C(C[n+]1ccc(Cc2ccccc2)cc1)Nc1ccc([N+](=O)[O-])cc1Cl | -30% | 12% | -2% | -16%[57.1 µM]
COc1ccccc1CCc1nnc(CCC(=O)NCC(C)Oc2cccnc2)o1 (stereo not drawn) | 21% | 17µM* | 0% | -2%
COc1ccc(C(=O)OCC(=O)NCCc2ccc(F)cc2)cc1S(=O)(=O)N1CCOCC1 | x | x | 7% | x
CCCNS(=O)(=O)c1ccc(CCC(=O)Nc2ccc3c(c2)OCO3)cc1 | u | 37% | 3% | 2%
Cc1ncc(CO)c(/C=N/NC(=O)c2ccc(Br)cc2)c1O | u | u | u | -12%
O=C(CCS(=O)(=O)c1cccc2nonc12)Nc1ccc(F)cc1F | x | x | x | 0%
NS(=O)(=O)c1ccc(Cc2ncc(C(F)(F)F)cc2Cl)s1 | x | u | 5% | -1%
O=S(=O)(NCCN1CCOCC1)c1cc(Cl)c(Cl)cc1Cl | -1% | 13µM* | 0% | 1%
Cc1ccc(CSCC(=O)N(C)CC(=O)Nc2ccc(Cl)c(Cl)c2)cc1 | u | u | x | -1%
COC(=O)c1ccc(NC(=O)CC2C(=O)N(c3ccccc3)C(=O)N2C2CCCC2)cc1 (stereo not drawn) | x | x | x | -9%
C/C(=N\NC(=O)c1ccc(CSc2nc(C)cc(C)n2)cc1)c1ccco1 | u | u | -1% | 45µM*
SMILES | Pf growth 48h | Pf growth 96h | SARS PLpro yeast | Sm TGR inh
Cc1ccc(S(=O)(=O)Nc2nc3n(n2)C(c2ccccc2Cl)C=C(c2ccccc2)N3)cc1 (stereo not drawn) | x | x | x | 2%
CCc1ccc(OCc2nc(-c3ccc(OC)c(OC)c3)no2)c(Br)c1 | x | x | x | 7%
Cn1nnnc1SCC(=O)Nc1ccccc1-c1ccccc1 | 34% | u | 2% | -4%
COc1ccccc1-c1nnc2sc(COc3ccc(Cl)cc3Cl)nn12 | u | 10µM* | 8% | 4%
COCCn1nnnc1C(c1cccs1)N1CCN(c2cc(C)ccc2C)CC1 (stereo not drawn) | 13µM* | u | -4% | 2%
CCN(CC)S(=O)(=O)c1ccc2c(c1)nc(CCC(=O)Nc1ccc3c(c1)OCO3)n2CC | u | 6.6µM* | -1% | -4%
Cc1ccc(C)c(N2CCN(C(=O)Cn3nc(Cc4cccnc4)c4ccccc4c3=O)CC2)c1 | x | x | x | -2%
CCCC(=O)N1CCN(c2ccc(NC(=O)c3cc4ccccc4o3)cc2Cl)CC1 | 1.5µM* | 7% | -4% | 0%
COc1ccccc1N1CCN(Cc2ccc(OC)c(OC)c2OC)CC1 | x | u | 6% | 5%
Cc1ccc2[nH]c(=O)c(-c3noc(CC(C)C)n3)cc2c1 | 9.3µM* | 5.2µM* | -1% | -1%
CCC(=O)N(CCC(c1ccco1)C(C)C)Cc1ccccc1 (stereo not drawn) | u | u | -1% | 0%
C[C@@H]1C=CC(=O)O[C@@H]1c1ccc(C(F)(F)F)cc1 | u | 2.3µM* | -14% | 0%
CCN(CC)S(=O)(=O)c1ccc(NC(=O)CCc2c(C)nc3cc(-c4ccc(Cl)cc4)nn3c2C)cc1 | x | x | x | -5%
CSc1ccc(/C=C2\CCn3c2nc2cc(C(=O)O)ccc2c3=O)cc1 | -35% | -12% | 18% | 9%
COc1ccc(CCNc2nc3ccccc3c3nc(-c4cccc(C)c4)nn23)cc1OC | x | x | x | -4%
O=C(NCc1ccccn1)Nc1ccccc1C(F)(F)F | 6% | -25% | 2% | 0%
COc1ccc(/C=N/N(C)C2=NS(=O)(=O)c3ccccc32)cc1 | x | 12µM* | 0% | 11%
CC(NS(=O)(=O)c1ccccc1)C(=O)Nc1ccc2c(c1)OCCO2 (stereo not drawn) | 14% | 7.4µM* | 3% | 0%
Cc1noc(C)c1CC(=O)N1CCCC(C(=O)c2ccc(C(C)(C)C)cc2)C1 (stereo not drawn) | u | u | 2% | 0%
O=C1C2C3C=CC(C3)C2C(=O)N1c1ccc2ccccc2c1 (stereo not drawn) | 9% | u | 5% | 11%
CCc1ccc2nc(N(Cc3cccnc3)C(=O)c3cccs3)sc2c1 | x | x | x | 7%
Cc1ccc(OCC(=O)NCCCNC(=O)c2ccccn2)cc1C | -13% | 220% | -1% | 1%
Cn1c(SC2=CS(=O)(=O)c3ccccc32)nc2ccccc21 | 5.2µM* | 5%[5.75 µM] | -4% | 40µM*
COc1ccc(-n2c(=O)c(CCC(=O)NCCc3ccccc3F)nc3ccccc32)cc1 | u | u | -4% | -4%
COc1cc(NC(=O)C2=COCCO2)c(OC)cc1Cl | -6% | -2% | -1% | 3%
CN(Cc1ccc(Cl)c(Cl)c1)C(=O)c1ccccc1SCC(=O)N1CCCC1 | u | u | -2% | 2%
CCCc1cc(=O)n2nc(N3CCC(C(=O)NCc4ccco4)CC3)sc2n1 | -5% | 30% | 2% | -3%
Cc1ccc(NC(=O)c2ccc(Nc3c([N+](=O)[O-])cc([N+](=O)[O-])cc3[N+](=O)[O-])cc2)cc1 | 5.2µM* | 22% | 5% | 9%
CCN1CCN(C(=O)c2cc(-c3ccc(Cl)s3)nc3ccccc23)CC1 | u | u | -4% | u
NCCSC1CC(=O)N(c2ccc(Cl)c(Cl)c2)C1=O (stereo not drawn) | 45% | u | -5% | 63µM*
